High-throughput results (PubChem)
RTF Ca sens act: cardiac RTF calcium sensitization; 340,000 tested, 0.24% active; IANBD-labeled TnC RTF fluorescence at EC20 calcium; 0% EC20 calcium, 100% full calcium; AID 493008; activation, % at 7.2 µM;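 active = activation above the mean over all tested compounds plus 3 SD, cut at about 30% in these data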;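 note: rise in fluorescence read as greater calcium sensitivity of cardiac thin filaments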
Keap1 Nrf2 FP: inhibitors of human Keap1-Nrf2 protein-protein interaction | 340,000 tested, 0.15% active | Q14145 | inhibition, % at 9.4 µM | Keap1 Kelch-Nrf2 peptide fluorescence polarization, 1536-well; in the data active = inhibition above about 12%;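 note: human Keap1 Kelch domain with fluorescein labeled Nrf2 9mer peptide probe; 0% = neutral control wells and 100% = peptide positive control; higher means more block of Keap1 binding to Nrf2 peptide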
Target sequence (Q14145 whole entry, looked up, the tested form may be a part): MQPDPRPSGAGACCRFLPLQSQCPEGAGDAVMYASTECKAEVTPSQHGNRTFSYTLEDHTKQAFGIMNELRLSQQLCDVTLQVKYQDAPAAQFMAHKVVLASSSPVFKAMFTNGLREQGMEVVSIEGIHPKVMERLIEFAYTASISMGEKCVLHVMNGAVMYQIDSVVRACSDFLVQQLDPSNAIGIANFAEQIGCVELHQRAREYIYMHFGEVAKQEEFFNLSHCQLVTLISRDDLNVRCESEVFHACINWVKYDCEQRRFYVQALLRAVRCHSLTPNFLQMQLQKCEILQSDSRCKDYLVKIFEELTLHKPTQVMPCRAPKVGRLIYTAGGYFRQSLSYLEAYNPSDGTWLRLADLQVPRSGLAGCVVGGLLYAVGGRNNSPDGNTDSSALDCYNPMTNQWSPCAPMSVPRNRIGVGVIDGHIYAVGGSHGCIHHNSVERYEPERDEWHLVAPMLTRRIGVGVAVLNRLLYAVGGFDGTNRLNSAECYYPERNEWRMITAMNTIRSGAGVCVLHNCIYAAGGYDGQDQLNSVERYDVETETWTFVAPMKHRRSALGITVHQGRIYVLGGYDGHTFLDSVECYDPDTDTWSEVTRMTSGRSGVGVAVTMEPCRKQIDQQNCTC
RTF Ca sens inh: cardiac RTF calcium desensitization | P19429+P45379 | IANBD-labeled cardiac RTF, Ca2+ fluorescence | inhibition, % at 7.15 µM | 340,000 tested, 0.12% active;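 active = inhibition above the mean inhibition of all tested compounds plus 3 SD, cut at about 17% in these data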;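 note: assay run at fixed EC70 calcium of 1.6 mM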
LANA DNA inh: inhibitors of KSHV LANA C-terminal domain DNA binding; MBP-C-LANA/FAM-LBS DNA binding, fluorescence polarization; inhibition, % at 9 µM; 340,000 tested, 0.078% active;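 active = highest replicate inhibition at or above 60% at 9 µM, even if other replicates fall short; inactive = all replicates below 60% inhibition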;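 note: 0% = neutral control wells and 100% = 4 µM acridine orange control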
IDE cell inh: cellular human IDE inhibition | P14735 | HEK cells, FAbetaB cleavage, fluorescence polarization | inhibition, % at 5.59 µM | 320,000 tested, 0.41% active | AID 434962;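 active = percent inhibition above the average of all tested compounds plus 3 SD, set per screening campaign, cut at about 16% in these data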;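 note: IDE supplied by intact live HEK cells; FP after avidin binding of uncleaved biotin substrate so inhibition keeps polarization high; 0% = DMSO wells and 100% = 60 µM reference IDE inhibitor Ii1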
IDE cell activ: IDE (human) activation, cell-based | AID 493087 | activation, % at 5.96 µM | HEK cells, FAbeta-B cleavage, fluorescence polarization; 0% vehicle, 100% cell-free pure enzyme wells | 340,000 tested, 0.073% active | P14735;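 active = activation above the mean of all tested compounds plus 3 SD, set per screening campaign, cut at about 17% in these data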
Numbers without * were called inactive; ? = inconclusive; / = not tested or not shown. A selection: hits, their analogues and other compounds. The true share with any hit is near 0.81%.

SMILES | RTF Ca sens act | Keap1 Nrf2 FP | RTF Ca sens inh | LANA DNA inh | IDE cell inh | IDE cell activ
COc1ccc(O)c(/C=C2/SC(=S)N(Cc3ccccc3)C2=O)c1 | 81* | -2 | -56 | -3 | 14 | -6
CC(C)(CS(=O)(=O)[O-])NC(=O)CC[N+](C)(C)CCO | -6 | -1 | -7 | 82* | 3 | 3
CCN(CC)c1ccc(/C=C/c2cccc[n+]2C)c(OC)c1 | 75* | -135 | -96 | -47 | 28* | -36
NC(CSC1(c2ccc(Cl)cc2)c2ccccc2-c2ccccc21)C(=O)O (stereo not drawn) | 3 | -3 | -5 | 3 | / | -5
O=C1C(=Cc2ccc(Br)o2)C(=O)c2ccccc21 | -36 | ? | 33* | 106* | 2 | 1
N=C1S/C(=C\c2ccccc2)C(=O)N1c1ccc(F)cc1 | -2 | -5 | 11 | 2 | -2 | 0
COc1cc2c3nnc(-c4ccc(F)cc4)c-3cn(Cc3cccc(F)c3)c2cc1OC | 49* | 1 | -63 | 17 | -2 | 4
CCN(CC)c1ccc(S(=O)(=O)N2CCCCC2)cc1NC(=O)CN1C(=O)NC2(CCCC2)C1=O | -3 | -3 | -3 | 1 | -4 | 0
COc1ccc(-n2nnc3c(SC(C(C)=O)C(=O)N(C)C)ncnc32)cc1 (stereo not drawn) | -5 | -4 | -2 | 0 | 1 | -3
C/C(=N/NC(=O)c1cc(O)c(O)c(O)c1)c1ccc([N+](=O)[O-])cc1 | 0 | -2 | -3 | 76* | / | -6
O=C1c2cccc3c([N+](=O)[O-])ccc(c23)C(=O)N1c1nccs1 | 2 | -1 | -11 | -1 | 23* | -6
Cc1ccc(NC(=O)c2ccc3c(c2)NC(=O)CS3)nc1 | -10 | -2 | -2 | 1 | 3 | 1
Cc1ccccc1C1CC(=O)Oc2cc(O)ccc21 (stereo not drawn) | 39* | 10 | -63 | 33 | / | -2
O=C1S/C(=C/c2ccc(N3CCOCC3)o2)C(=O)N1Cc1c(F)cccc1Cl | 145* | -8 | -54 | -4 | 5 | -54
CNC[C@@H]1Oc2ccc(NS(=O)(=O)c3ccc(OC)cc3)cc2CC(=O)N([C@H](C)CO)C[C@@H]1C | 1 | -9 | -5 | 0 | 2 | 22*
COc1ccc(NC(=O)CCCC(=O)OCC(=O)c2cccc(OC)c2)cc1 | -2 | -1 | 0 | -2 | 1 | 6
COc1ccc(C=O)cc1OC(=O)C1(C)Cc2ccccc2C(=O)O1 (stereo not drawn) | -4 | 0 | 5 | -1 | -5 | 2
CN1CCCC(CC2c3ccccc3Sc3ccccc32)C1 (stereo not drawn) | -3 | 2 | 5 | 0 | 9 | 4
CNc1snc(C)c1C(=O)OC(C)C(=O)Nc1ccc(F)cc1 (stereo not drawn) | -3 | 1 | -11 | 1 | 2 | 4
CC(C)NC(=O)/C(C#N)=C/c1ccc(N(C)C)o1 | 73* | -86 | -75 | -34 | 15 | -19
CCc1ccc(/C=C2\SC(=S)N(CCCC(=O)Nc3ccccn3)C2=O)cc1 | 37* | 5 | 1 | 7 | -2 | -5
COc1cc2c(cc1OC)C(Cc1ccccc1[N+](=O)[O-])=NCC2 | -3 | -2 | -18 | 0 | / | -1
CCCCCNC(=O)C(C#N)c1nc2ccccc2nc1N1CCCC1 (stereo not drawn) | 12 | -8 | -12 | -1 | 4 | -3
CC(=O)NC1=NC(=O)/C(=C/c2cn(C(C)=O)nc2-c2ccccc2)S1 | -1 | -5 | -1 | -3 | 20* | -4
Cc1ccc(S(=O)(=O)NCc2ccccc2)cc1C(=O)NCc1ccccn1 | 1 | -1 | -2 | 1 | -3 | -8
SMILES | RTF Ca sens act | Keap1 Nrf2 FP | RTF Ca sens inh | LANA DNA inh | IDE cell inh | IDE cell activ
CCSc1nc2sc3c(c2c(=O)n1-c1ccccc1C)CCN(C)C3 | 0 | 0 | -1 | -2 | 3 | -10
CCOC(=O)c1c(NC(=O)COC(=O)c2ccc(Cl)nc2)sc(C(=O)N(C)C)c1C | 2 | -4 | 13 | -1 | 2 | 2
CC1CN(C(=O)Nc2cccc(Cl)c2)C2(CCCCCC2)O1 (stereo not drawn) | -3 | -4 | -5 | 0 | -2 | 5
COc1cc(C2C(C#N)=C(N)Oc3cc(O)ccc32)cc2c1OCO2 (stereo not drawn) | -5 | 2 | -9 | -1 | -4 | 0
c1nc(N2CCOCC2)c2[nH]cnc2n1 | -2 | -1 | 5 | 1 | -3 | 0
O=C(Nc1ccccc1)Nc1snnc1C(=O)Nc1cccc(O)c1 | 7 | 4 | -7 | -2 | / | 6
CC(/C=C1\SC(=S)N(CCCC(=O)Nc2ccc(C(=O)O)cc2)C1=O)=C\c1ccccc1 | -2 | -3 | -3 | 85* | -8 | -4
CCOC(=O)CNC(=O)/C=C/c1ccc2c(c1)OCO2 | -1 | -3 | -2 | 0 | 1 | 9
C#CCOCCOCCOCCNc1nc(N2CCN(C(=O)CCCCCCCCCCNC(=O)[C@H](CO)n3cc(CCCSC)nn3)CC2)nc(N2CCN(C(=O)CCCCCCCCCCNC(=O)[C@H](CCCCN)n3cc(CCO)nn3)CC2)n1 | 0 | -9 | -3 | 0 | 5 | 22*
CCN1CCc2c(sc(NC(=O)c3ccc(S(=O)(=O)N(C)c4ccccc4)cc3)c2C(=O)NC)C1 | 52* | -1 | -44 | 0 | 14 | -35
COc1ccccc1/C=C/C=C1\Oc2c(ccc(O)c2CN(C)C)C1=O | 107* | -41 | -147 | 11 | 10 | -17
COCCCNC(=O)c1ccccc1Oc1ccccc1 | -3 | -2 | -5 | 0 | 0 | 4
CCCCCCNC(=O)C(C#N)c1nc2ccccc2nc1N1CCCC1 (stereo not drawn) | 38* | -1 | 5 | 1 | -2 | -7
Cc1cc(N2CCN(C(c3ccccc3)c3ccccc3)CC2)n2ncnc2n1 | 5 | -5 | -10 | 0 | -1 | 3
O=C(O)c1ccc(N=Nc2c(O)ccc3ncccc23)cc1 | -21 | -1 | 10 | 8 | -33 | 39*
O=C(c1cnn(C(=O)c2ccco2)c1)c1cc(Cl)cc(Cl)c1O | -1 | -4 | -9 | -1 | 1 | -1
COc1ccccc1C(=O)NC(=O)COC(=O)CCOc1cc(C)ccc1C | 2 | -4 | -2 | -1 | 1 | 0
CCN(CC)c1ccc2cc(-c3nc(-c4cc5ccccc5oc4=O)cs3)c(=O)oc2c1 | 95* | -8 | -186 | 18 | / | -68
CC(C)c1ccc(/C=C2\NC(=S)N(Cc3cccnc3)C2=O)cc1 | / | -6 | / | -1 | -2 | /
NC(CO)c1cn([C@@H](CCC(=O)O)C(=O)N2CCNCC2)nn1 (stereo partly drawn) | 0 | 0 | -4 | -1 | 1 | 22*
Cc1ccc[n+](-c2nc([O-])sc2C=O)c1 | 94* | 63* | -114 | 83* | 9 | 2
